# Rows were chosen to be rich in hits. Some 2.6% of all compounds tested hit in one or more screens of this group.
# GALK inh – inhibitors of human galactokinase (GALK); P51570; AID 1347072; Potency, µM (top dose mostly 57.5 µM), most hits filed as inhibitors; recombinant GALK, Kinase-Glo ATP luminescence, 1 h; 44,000 tested, under 10 active
#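 Reactions with and without enzyme served as controls. GALK at 5 nM phosphorylates 100 uM galactose using 35 uM ATP (HEPES pH 8.0, Mg2+) for 1 h at RT, with luminescence read 10 min after adding Kinase-Glo Plus.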
# B2AR arrestin ag – beta-arrestin recruitment by human beta2-adrenergic receptor ligands; 44,000 tested, under 10 active; Potency, µM (series often up to 46.1 µM), actives largely listed as activators; HTLA Tango cells, beta-arrestin recruitment, luciferase luminescence, 18 h
#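 Tango cell line, 1% FBS DMEM; cpd titration up to 46 microM; 18 hr, 37 degrees C, 5% CO2. Luciferin/ATP substrate mix added, 15 min RT, luminescence. %Activity, CRC fitting, curve-class categorization.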
# PTAP-TSG101 blk – blocks PTAP binding to human TSG101, validation. 44,000 tested, under 10 active. Q99816. AID 1347069. Fluorescence polarization, FITC-PTAP peptide/Tsg101, 20 min. Potency, µM (top dose mostly 115 µM), usual class: inhibitors
#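 qHTS FP binding, 20 min r.t.: 10 uM Tsg101 domain + 50 nM FITC-PTAP peptide, pH 7.5 HEPES buffer with TCEP and EDTA.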
# GPR32 ag – agonists of human resolvin D1 receptor DRV1 (GPR32) | CHO-K1 GPR32 beta-arrestin PathHunter luminescence, 90 min; zero percent set by DMSO-only wells | actives 2.5% (n = 48,000) | O75388 | activation, % at 76.9 µM;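 active = activation of at least 60% and not above a set upper limit, about 1 call in 100 departs from these limits; inconclusive = activation of 40% to 60%, or above that upper limit; inactive = activation under 40%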
#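 Agonism was scored by beta-Gal fragment complementation (chemiluminescent read, 1 h detection at ambient temperature) reporting beta-arrestin binding to GPR32 in engineered CHO-K1 cells. Compound treatment lasted 90 min at 37 C, normalized to a DMSO basal control.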
# GALC G270D act – enhancers of human galactocerebrosidase G270D mutant activity in cells; P54803; 145M-Twi-hGALC-G270D cells (Twitcher mouse brain line with human GALC G270D), HMU-beta-Gal fluorescence, 48 h; Potency, µM (series often up to 57.5 µM), most hits filed as activators; actives 0.1% (n = 45,000); note: nearly all actives have a fitted effect of over 65% in size
# Target sequence (P54803 whole entry G286D): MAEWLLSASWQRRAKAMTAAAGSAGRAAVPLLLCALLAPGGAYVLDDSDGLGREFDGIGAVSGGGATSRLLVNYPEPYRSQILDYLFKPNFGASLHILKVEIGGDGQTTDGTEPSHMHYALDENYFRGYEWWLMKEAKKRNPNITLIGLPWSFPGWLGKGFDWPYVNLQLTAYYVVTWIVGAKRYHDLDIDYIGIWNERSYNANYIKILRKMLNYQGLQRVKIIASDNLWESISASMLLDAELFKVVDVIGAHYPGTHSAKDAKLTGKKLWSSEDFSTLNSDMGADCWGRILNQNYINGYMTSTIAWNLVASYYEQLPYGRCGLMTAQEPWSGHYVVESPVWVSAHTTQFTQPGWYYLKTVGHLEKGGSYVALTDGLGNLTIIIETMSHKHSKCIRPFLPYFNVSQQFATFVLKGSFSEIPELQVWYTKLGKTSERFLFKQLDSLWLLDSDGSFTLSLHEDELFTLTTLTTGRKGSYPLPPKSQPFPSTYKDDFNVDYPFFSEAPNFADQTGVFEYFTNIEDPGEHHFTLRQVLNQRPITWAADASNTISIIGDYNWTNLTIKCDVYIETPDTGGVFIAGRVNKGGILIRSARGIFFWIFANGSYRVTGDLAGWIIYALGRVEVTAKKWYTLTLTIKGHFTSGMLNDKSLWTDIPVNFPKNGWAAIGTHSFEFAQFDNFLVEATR
#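 Mutant human GALC (G270D), stably expressed in a Twitcher mouse brain cell line lacking endogenous GALC, is measured in live-treated cells via 6-hexadecanoylamino-4-methylumbelliferyl-β-galactoside hydrolysis (0.1 mM final, pH 5.2) with fluorescent detection.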
# Numbers stand for hits; i = inactive; ? = inconclusive; nt = no result given. Unless noted, calls come from the whole dose curve; as a rule, active = well fitted curve in the direction sought with a large enough effect; inconclusive = small, poorly fitted or top-dose-only effect, or another doubt; inactive = no such curve, though single readings can be large; an effect the other way counts as inactive or inconclusive.
SMILES,GALK inh,B2AR arrestin ag,PTAP-TSG101 blk,GPR32 ag,GALC G270D act
Cc1c(NS(C)(=O)=O)cccc1-c1nc2ccccc2s1,i,i,i,i,i
COc1cccc(-n2cc(C(=O)Nc3cccc(C(F)(F)F)c3)c3ccccc3c2=O)c1,i,i,i,i,i
Cc1cccc(OCc2ccc(-c3nc(C#N)c(NCc4cccnc4)o3)o2)c1,i,i,i,i,i
CSc1ccc(CCNC(=O)CCc2c(C)nc3c(-c4ccccc4)c(C)nn3c2C)cc1,i,i,i,i,i
CCOc1c(Cl)cc(CNc2ccc3[nH]c(=O)[nH]c3c2)cc1OC,i,i,i,85,i
Cc1ccc(OCCCC(=O)Nc2sc3c(c2C(N)=O)CCC(C)C3)cc1 (stereo unspecified),i,i,i,i,nt
C=CCn1c(=O)n([C@@H]2O[C@H](CO)[C@@H](O)[C@H]2O)c2nc(N)[nH]c(=O)c21,nt,nt,nt,i,i
COc1ccccc1C(=O)N(Cc1nc(-c2cccc(C)c2)no1)C(C)C,i,i,i,87,i
COc1ccc(-n2ccnc(NCc3ccc(Cl)cc3)c2=O)cc1,i,i,i,60,i
O=C(COc1ccc2ccccc2c1)NC1CC(=O)N(c2ccccc2)C1 (stereo unspecified),i,i,i,i,i
CN1CCN(N)CC1,nt,nt,nt,i,i
COc1ccc(NC(=O)Cn2c(=O)oc3cc(S(=O)(=O)NC4CCCC4)ccc32)cc1OC,i,i,i,i,i
CCC(C)Nc1ncnc2c1cnn2-c1ccc(F)cc1 (stereo unspecified),i,i,i,65.1,i
Cc1ccc(/C=C/c2onc(C)c2S(=O)(=O)N2CCC(C(=O)NCc3ccco3)CC2)cc1,i,i,i,88.3,i
CC(=O)Nc1ccc(NC(=O)c2nc(SCc3ccccc3C)ncc2Cl)cc1,i,i,i,65,i
COc1ccc(Nc2oc(-c3ccc(COc4ccccc4)o3)nc2C#N)cc1,i,i,i,?,i
Cc1ccc(NC(=O)CCNS(=O)(=O)c2ccc3c(c2)CCN3C(=O)C2CC2)c(Cl)c1,i,i,i,i,i
COc1ccc(-c2cc(C(F)(F)F)nc(SCC(=O)NCCc3ccccc3)n2)cc1,i,i,i,i,i
CCOC(=O)C(O)c1ccccc1 (stereo unspecified),nt,nt,nt,i,i
COc1cc2[nH]c(=O)n(CCCC(=O)N3CCN(c4cccc(C(F)(F)F)c4)CC3)c(=O)c2cc1OC,i,i,i,i,i
CCOC(=O)c1cccc(Nc2nc(C(=O)OCC)nc3ccccc23)c1,i,i,i,i,i
COc1ccc(/C=C/c2nc(C#N)c(N3CCN(c4ccccc4)CC3)o2)cc1OC,i,i,i,i,?
CCOc1ccc(-c2csc(-c3c(N)c(C(=O)c4ccc5c(c4)OCO5)n4ccccc34)n2)cc1,i,i,i,i,i
COc1cccc(NC(=O)CSc2nccn2Cc2ccc3c(c2)OCO3)c1,i,i,i,74.7,i
CC1CCc2c(sc(NC(=O)CCCOc3ccccc3)c2C(N)=O)C1 (stereo unspecified),i,i,i,96,i
SMILES,GALK inh,B2AR arrestin ag,PTAP-TSG101 blk,GPR32 ag,GALC G270D act
O=C(Nc1c2c(nn1-c1ccc(Cl)cc1)CS(=O)(=O)C2)c1ccc(Br)cc1,i,i,i,i,i
CCCOc1ccc(-c2nc3ccc(Br)cc3c(=O)o2)cc1,i,i,i,i,i
CCOc1ccccc1C(=O)Nc1ccc2nc3c(c(Nc4ccc(OC)c(OC)c4)c2c1)CCCC3,i,i,i,i,i
COc1ccc(NS(=O)(=O)c2ccc3[nH]c4c(c3c2)CCCC4)cc1OC,i,i,i,i,i
CC[C@@H]([C@H](C)O)n1ncn(-c2ccc(N3CCN(c4ccc(OC[C@@H]5CO[C@@](Cn6cncn6)(c6ccc(F)cc6F)C5)cc4)CC3)cc2)c1=O,nt,nt,nt,68,i
CCCCN(CCCC)CC(O)Cn1cc(/C=C/C(=O)c2ccccc2)c2ccccc21 (stereo unspecified),i,i,i,88.2,?
Cc1nc2c(c(C)nn2C(C)(C)C)c(C)c1CCC(=O)Nc1ccc(F)cc1,i,i,i,74.1,i
O=C(COc1ccc2oc3c(c2c1)CCCC3)Nc1ccc(Cl)cc1,i,i,i,74.5,i
COc1ccc(/C=C/c2nc(C#N)c(N3CCCCC3)o2)cc1OC,i,i,i,i,28µM
COc1cccc(CNC(=O)C2CCCN(S(=O)(=O)c3ccc4c(ccn4C)c3)C2)c1OC (stereo unspecified),i,i,i,i,i
COc1cccc(CNS(=O)(=O)c2ccc3c(c2)C(C(C)C)C(=O)N3)c1 (stereo unspecified),i,i,i,75.8,i
C/C(=N/NC(=O)c1ccncc1)C(=O)O,nt,nt,nt,i,i
CC(=O)Nc1ccc(S(=O)(=O)Nc2nc3n(n2)C(c2ccccc2)C=C(c2ccc(Cl)cc2)N3)cc1 (stereo unspecified),i,i,?,83.5,i
O=C(NCCCN1CCN(c2ccc(F)cc2)CC1)Nc1ccc(Cl)cc1,i,i,i,83,i
COc1ccc(Nc2oc(-c3ccc(COc4cccc(C)c4)o3)nc2C#N)cc1,i,i,i,97.3,i
CCOC(=O)c1ccc(O)c(O)c1,nt,nt,nt,i,i
O=C1N(Cc2ccccc2)c2ccccc2C1(O)c1c[nH]c2ccccc12 (stereo unspecified),i,i,i,?,i
CCCOC(=O)c1cccc(Nc2nc(C(=O)OCC)nc3ccccc23)c1,i,i,i,93,i
Cc1ccc(C2CC(=O)Nc3cc4c(cc32)OCCO4)cc1 (stereo unspecified),i,i,i,62,i
CC(C)OCCCNc1ncnc2sc3c(c12)CCCC3,i,i,i,104.1,i
CCS(=O)(=O)N1CCCc2cc(C(=O)Nc3cc([N+](=O)[O-])ccc3C)ccc21,i,i,i,i,i
CCOc1ccc(NC(=O)NCCCN2CCN(c3ccc(F)cc3)CC2)cc1,i,i,i,i,i
Cc1ccc(Cl)cc1-n1ncc2c(NCCc3ccccc3)ncnc21,i,i,i,101,i
CC(C)(C)c1ccc(C(=O)CCCCl)cc1,nt,nt,nt,i,i
CCc1ccccc1NC(=O)c1ccc(Cn2nc(N3CCN(c4ccccc4)CC3)ccc2=O)o1,i,i,i,63.3,i
Cc1cccc(N2CCN(C(=O)CCCCn3c(=O)[nH]c4ccsc4c3=O)CC2)c1C,i,i,i,62,i
O=C1CCSc2ccc(S(=O)(=O)Nc3ccc(Cl)c(C(F)(F)F)c3)cc2N1,i,i,i,70.9,i
COc1cccc(CNS(=O)(=O)c2ccc3[nH]c4c(c3c2)CCCCC4)c1,i,i,i,64.5,i
